Laboratory results from PubChem BioAssay (NCI).
Compounds without any hit were thinned out: in the full panel of roughly 83,000, 20% have a hit.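 Growth was measured after 48 h exposure to one concentration of compound in 96-well plates. Values under 10 count as active.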 The source made the active and inactive calls.

These molecules were tested on HL-60(TB) leukemia (assay: NCI-60 one-dose screen, 48 h (100 = growth as untreated, 0 = no growth, -100 = all killed)). Settings: 10 µM unless noted.
In the case of O=C(Nc1ccc(-c2ccc3c(c2)NC(=O)/C3=C\c2ccc[nH]2)cc1)Nc1ccc(Cl)c(C(F)(F)F)c1, the growth is reported as 4.76% (active). In the case of COc1ccc(OC)c(Cn2cc(C#N)c(N)c2C(=O)c2ccc(Br)cc2)c1, the growth is reported as 20.7% (inactive). In the case of COc1ccc(NC(=O)c2sc3nc(C(C)C)ccc3c2N)cc1, the growth is reported as 66.3% (inactive). Cc1ncsc1-c1ccc(CNC(=O)[C@@H]2C[C@@H](O)CN2C(=O)[C@@H](NC(=O)C2(F)CC2)C(C)(C)C)c(OCCOCCOCCOCCOc2nc(Nc3cc(S(C)(=O)=O)ccc3N[C@@H](c3cccc4c3OC(F)(F)O4)c3ncccc3Cl)nc(N3CCNCC3)n2)c1 was tested, and the growth was 72% (inactive). COc1sc(/C=N/NC(=O)c2[nH]c3ccc(Br)cc3c2-c2ccccc2)cc1Br was tested, and the growth was -37.7% (active). For CC[C@]12C=CCN3CC[C@@]4(c5cc(C#CCNc6ccc(C)c(Nc7nccc(-c8cccnc8)n7)c6)c(OC)cc5N(C)[C@H]4[C@@](O)(C(=O)OC)[C@@H]1OC(C)=O)C32 (stereo partly specified), the growth was 30.8% (inactive). In the case of Cc1ccc2nc(SCc3ccccc3F)n(-c3ccccc3)c(=O)c2c1, the growth is reported as 104% (inactive). CC(=O)c1ccc(Nc2nc(SCCC(C)C)nc(-c3ccc(F)cc3)c2C#N)cc1 was tested, and the growth was 91.8% (inactive). CN(CCO)c1oc(-c2ccccc2)nc1[P+](c1ccccc1)(c1ccccc1)c1ccccc1 was tested, and the growth was -33.1% (active). With Cn1cc(-c2nc(N)nnc2-c2c[nH]c3ccc(F)cc23)c2cccnc21 the growth was 37.2% (inactive). For COc1cc(C2CC(c3cc(OC)c(OC)c(OC)c3)=Nc3c(N)nc(N)nc3N2)ccc1Oc1nc(Nc2ccc(F)cc2)nc(N(C)C)n1 (stereo unspecified), the growth was 8.45% (active).
